Screening results: PubChem, National Center for Advancing Translational Sciences (NCATS)
G9a inh = G9a (human) methyltransferase inhibition; G9a H3K9 monomethylation, AlphaScreen, 2 h; AID 504332; Potency, µM (doses to about 102 µM), for inactives: top-dose activity, negative = inhibition, most hits filed as inhibitors; Q96KQ7; actives 8.8% (n = 350,000); also: % is scaled to controls: 0 for no effect and ±100 for the full control effect; nearly all actives have a fitted effect of over 75% in size
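Step 1: enzyme (final 20 nM) with compound, 15 min RT. Step 2: substrate peptide 500 nM and SAM 20 uM, 2 h RT. Step 3: anti-H3K9me1 antibody and AlphaScreen beads, 10 min, then plate read.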
BAZ2B inh = inhibitors of human BAZ2B bromodomain. Q9UIF8. AlphaScreen BAZ2B-H3K14Ac peptide displacement. Potency, µM (series often up to 114 µM), for inactives: at the top dose activity change, negative = inhibition, usual class: inhibitors. actives 4.4% (n = 360,000). AID 504333; also: % is scaled to controls: 0 for no effect and ±100 for the full control effect; nearly all actives have a fitted effect of over 60% in size
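Complex of BAZ2B and biotin-H3K14Ac (50 nM apiece) forms over 30 min at RT, then faces library compounds up to 110 uM for another 30 min; AlphaScreen beads added, 20 min dark incubation, luminescence read.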
JMJD2A Tudor = inhibitors of human JMJD2A Tudor domain; O75164; AlphaScreen JMJD2A-Tudor / H3K4me3 peptide binding; Potency, µM (doses to about 114 µM), for inactives: at the top dose activity change, negative = inhibition, most hits filed as inhibitors; actives 4.4% (n = 390,000); AID 504339; also: % is scaled to controls: 0 for no effect and ±100 for the full control effect; nearly all actives have a fitted effect of over 50% in size
Target sequence (O75164 whole entry, looked up, the tested form may be a part): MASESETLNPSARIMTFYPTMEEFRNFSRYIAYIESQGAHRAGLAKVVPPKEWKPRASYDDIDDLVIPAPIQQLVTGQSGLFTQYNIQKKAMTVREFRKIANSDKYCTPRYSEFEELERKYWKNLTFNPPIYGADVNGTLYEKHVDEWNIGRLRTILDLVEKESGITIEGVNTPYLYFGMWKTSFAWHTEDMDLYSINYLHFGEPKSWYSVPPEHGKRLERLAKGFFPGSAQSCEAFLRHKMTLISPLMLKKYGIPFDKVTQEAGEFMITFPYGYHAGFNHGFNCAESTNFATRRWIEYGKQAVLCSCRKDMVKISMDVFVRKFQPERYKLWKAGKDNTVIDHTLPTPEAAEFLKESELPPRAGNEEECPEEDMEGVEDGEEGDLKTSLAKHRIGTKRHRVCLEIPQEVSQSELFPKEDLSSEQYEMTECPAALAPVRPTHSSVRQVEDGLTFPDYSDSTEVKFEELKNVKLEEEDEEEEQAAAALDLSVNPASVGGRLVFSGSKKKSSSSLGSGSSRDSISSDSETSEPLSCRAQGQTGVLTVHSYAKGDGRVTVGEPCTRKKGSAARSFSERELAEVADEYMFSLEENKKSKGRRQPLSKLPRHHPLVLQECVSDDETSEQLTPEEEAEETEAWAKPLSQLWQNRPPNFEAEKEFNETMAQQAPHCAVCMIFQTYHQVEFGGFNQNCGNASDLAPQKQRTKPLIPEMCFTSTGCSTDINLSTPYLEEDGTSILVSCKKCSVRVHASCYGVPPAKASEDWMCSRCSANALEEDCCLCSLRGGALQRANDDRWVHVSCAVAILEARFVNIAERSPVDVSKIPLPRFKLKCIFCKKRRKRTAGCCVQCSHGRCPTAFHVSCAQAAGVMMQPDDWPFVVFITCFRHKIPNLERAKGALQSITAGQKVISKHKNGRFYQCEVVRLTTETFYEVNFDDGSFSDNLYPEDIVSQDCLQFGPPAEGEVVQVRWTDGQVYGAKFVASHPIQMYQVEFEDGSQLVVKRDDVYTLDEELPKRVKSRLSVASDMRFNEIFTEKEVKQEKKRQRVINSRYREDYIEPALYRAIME
HP1b chromo inh = inhibitors of HP1-beta chromodomain binding to methylated histone tails; P83916; AlphaScreen HP1-beta / biotin-H3K9me3 peptide binding; Potency, µM (titrated, usually from 114 µM), for the others: at the top dose activity change, negative = inhibition, hits mostly inhibitors; actives 0.56% (n = 390,000); AID 540317; also: nearly all actives have a fitted effect of over 70% in size
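HP1-beta protein (50 nM final) preincubated 30 min at room temperature with biotinylated H3(1-18)K9me3 peptide (50 nM) in PBS pH 7.4, 0.01% Tween-20, then compound added for 30 min. AlphaScreen streptavidin donor/nickel chelate acceptor beads (10 ug/mL final), 30 min dark, luminescence read.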
Sfp PPTase inh = blocks B. subtilis Sfp PPTase activity. AID 1490. Biochemical Sfp PPTase activity, qHTS. Q9F4F7. actives 3.5% (n = 310,000). Potency, µM, for inactives: largest response in the series, negative = inhibition, most hits filed as inhibitors;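 also: the enzyme is Sfp with the accession as filed and its product quenches rhodamine fluorescence; 0% = enzyme reaction without inhibitor and -100% = no enzyme wells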
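With Hepes-Na pH 7.6 buffer containing 10 mM MgCl2, Sfp (15 nM) modified BHQ-2-YbbR (12.5 uM) using rhodamine-CoA (5 uM). Two reads 30 minutes apart at 525/598 nm yielded each well's rate.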
Active calls of the source: *; u = inconclusive; x = not tested or not shown; [ ] = remark or other dose. Rows were chosen to be rich in hits. Some 12% of all compounds tested hit in one or more screens of this group. Calls follow the shape of the dose curve; as a rule, active = well fitted curve in the direction sought with a large enough effect; inconclusive = small, poorly fitted or top-dose-only effect, or another doubt; inactive = no such curve, though single readings can be large; an effect the other way counts as inactive or inconclusive. Potency is read from the fitted curve at half-maximal effect.

SMILES	G9a inh	BAZ2B inh	JMJD2A Tudor	HP1b chromo inh	Sfp PPTase inh
Cc1ccc(NNC(=O)c2snnc2C)cc1Cl	x	-2%	-19%	-19%	-6%
CN1CCc2c(sc3c2C(=O)NC(c2ccc(OC(=O)c4ccccc4)cc2)N3)C1 (stereo not given)	13µM*	-17%	-30%	-5%	x
O=C(O)c1ccc2c(c1)-c1nc3ccccc3n1C2=O	40µM*	u	18µM*	4%	u
CC(C)Cc1ccc(CN2CCCC(NC(=O)CCN3CCCCC3=O)C2)cc1 (stereo not given)	-9%	-5%	-11%	39%	6%
CCN1CCN(C(=O)C(C)Nc2cc(Cl)c(OC)cc2OC)CC1 (stereo not given)	40µM*	x	-29%	11%	-7%
CCCCNc1nc(C)c(C(C)=O)cc1C#N	1%	-25%	-6%	0%	13%
N#Cc1ccccc1N1CCN(C(=O)c2ccc(NC(=O)c3ccc(Br)o3)cc2)CC1	14%[2.33 µM]	50µM*	56µM*	-27%	x
FC(F)(F)c1cc(-c2ccccn2)nc2cc(-c3ccccc3)nn12	x	16%	-5%	-27%	-18%
COC(=O)c1c(C)nn(-c2ccccc2)c1N	-37%	-10%	-3%	36%	-1%
N#C/C(=C/c1cc(Cl)c(O)c(Cl)c1)C(=O)N1CCCCC1	27%[59 µM]	-4%	-14%	26%	3%
COc1cccc(NC(=S)NNC(=O)c2c([N+](=O)[O-])c(C)nn2C)c1	-2%[59 µM]	0%	-11%	17%	5%
O=C(CCCC(=O)N(CC(=O)NC1CCCCC1)c1cccc(F)c1)Nc1ccccn1	-10%	-2%	2%	23%	18%
Cc1ccc2nc(-c3ccc(C)o3)c(Nc3ccc4c(c3)OCCO4)n2c1	4.5µM*	u	u	7%	x
OCCCN=c1cc(-c2ccccc2)oc2ccc(Cl)cc12	u	-6%	-11%	40%	5%
COc1ccc(CCNC2CC(=O)N(CCc3ccc(OC)c(OC)c3)C2=O)cc1 (stereo not given)	-44%[59 µM]	6%	-4%	19%	-9%
COc1ccc2c(c1)NC(C)(C)C=C2C	40µM*	40µM*	63µM*	45µM*	u
COc1cc(C#Cc2c(-c3cncn3C)n(C)c3ccc(-c4ccc5cc[nH]c5c4)cc23)cc(OC)c1	x	x	u	7%	x
CCCN(CCO)CCCc1ccccc1	u	u	2.8µM*	u	u
Cc1ccc(OCC(=O)NC2CCSc3ccccc32)cc1 (stereo not given)	-37%	-23%	-8%	23%	x
N#Cc1c(N2CCCC(O)C2)nc(N)c2c(N)nc3c(c12)CC(=O)N3C12CC3CC(CC(C3)C1)C2 (stereo not given)	u	u	56µM*	u	u
Cc1ccc(C(=O)c2sc(Nc3ccc(F)cc3)nc2N)c(C)c1	u	40µM*	79µM*	u	x
CC(=O)C1=C(O)C(=O)N(CCc2c[nH]c3ccccc23)C1c1ccc(O)cc1 (stereo not given)	-23%[59 µM]	-31%	89µM*	8%	15%
O=C(COc1ccccc1[N+](=O)[O-])Nc1ccc(N2CCN(C(=O)c3cccs3)CC2)cc1	x	u	-17%	u	0%
O=C(NCCCn1ccnc1)C(Cc1ccccc1)N1C(=O)c2ccccc2C1=O (stereo not given)	-45%[12.7 µM]	u	4%[57.1 µM]	21%	56µM*
COc1ccccc1CCNC(=O)c1cc2ccccn2n1	u	-21%	-29%	61%	x
SMILES	G9a inh	BAZ2B inh	JMJD2A Tudor	HP1b chromo inh	Sfp PPTase inh
COc1ccc(S(=O)Cc2ccc(C(=O)N3CCN(C(=O)c4ccco4)CC3)o2)cc1 (stereo not given)	7%	-3%	1%	48%	9%
CCN(CC)S(=O)(=O)c1ccc2oc(SCC(=O)NCc3ccccc3)nc2c1	9%	2%	-7%	31%	3%
O=C(Oc1ccc(Cl)c2cccnc12)c1ccco1	u	50µM*	-18%	42%	14%
CCN(CC)C(=O)CSc1nc2c(sc(=S)n2-c2ccccc2)c(=O)n1-c1ccc(OC)cc1OC	2µM*	-16%	u	u	22µM*
O=C(O)CC/C(=C\c1ccc(N2CCOCC2)c([N+](=O)[O-])c1)c1nc2ccccc2s1	u	35µM*	u	-11%	17%
CCCCN(CCCNC(=O)c1cc(Nc2ccc(OC)cc2OC)nc2ccccc12)Cc1ccccc1	10µM*	x	u	-20%	x
CN(C)CCCN(C(=O)c1ccc(S(=O)(=O)N(C)Cc2ccccc2)cc1)c1nc2c(F)cccc2s1	-6%	u	u	-10%	-24%
CCCn1c(N)c(N2CCCCC2)c(=O)n(CC(=O)Nc2ccccc2C(F)(F)F)c1=O	x	x	-4%	31%	x
Cc1ccc(-n2nc(C)c(Sc3ccccc3[N+](=O)[O-])c2N)cc1	10µM*	35µM*	u	u	-20%
C#CCOCCOCCOCCNc1nc(N2CCN(C(=O)[C@H](CCCCN)n3cc(C(N)COC(=O)C(F)(F)F)nn3)CC2)nc(N2CCN(C(=O)[C@H](CCCCN)n3cc(C(N)CC(C)C)nn3)CC2)n1 (stereo not given in full)	u	79µM*	x	x	11%
Cc1ccc(OCC(=O)Nc2ccc(OCc3cc(=O)n4ccsc4n3)cc2)cc1C	28%[59 µM]	-1%	-13%	63%	x
CC(C)OCCCNC(=O)c1ccc(CSc2nc3cccnc3n2Cc2ccccc2)cc1	2%[59 µM]	4%	-12%	-2%	x
Cc1ccn2c(c1)nc(=S)n2C(=O)c1ccco1	10µM*	-2%	x	x	u
Cc1ccc(Nc2nc(C)cs2)cc1	35µM*	-23%	u	u	22µM*
CCN1C(C)=C(C)S/C1=C1\SC(=S)N(N)C1=O	x	-19%	-1%[57.1 µM]	18%	20µM*
CCOc1ccc(NC(=O)NNC(=O)c2ccc(CC)s2)cc1	x	-32%	-34%	28%	2%
CC(C)(C)C(=O)NC(=S)Nc1sc2c(c1C#N)CCCCC2	u	-34%	-13%	4%	45µM*
COc1cccc(C(c2ccccc2)N2C3CCC2CN(S(=O)(=O)c2ccc(F)cc2)CC3)c1 (stereo not given)	u	-26%	-8%	20%	x
C/C(CS(=O)(=O)c1ccc(Cl)cc1)=N/NC(N)=S	-4%	-10%	-8%	66%	79µM*
Clc1ccc(-c2nc(Cc3ccccc3Cl)no2)cc1	372%	316%	4%	42%	-6%
CCCC1=NN(c2ccc([N+](=O)[O-])cc2)C(=O)/C1=C/N(C)C	0%[59 µM]	7%	-16%	21%	79µM*
COc1ccccc1-n1cnnc1SCC(=O)NCc1cccs1	-3%[59 µM]	-22%	-11%	7%	17%
O=C1CCCC/C1=C\Nc1ccc(O)cc1	0.89µM*	0%	-24%	17%	22µM*
COc1ccc(-c2noc(N3CCC(C(=O)N(C)c4ccccc4)CC3)n2)cc1	7%	-1%	-11%	16%	-6%
CCN(CC)C(=O)CSc1nnc2nnc3cc(OC)ccc3n12	35µM*	-16%	-18%	11%	2%
CCC(=O)N/C(N)=N/c1nc(C)c2cc(OC)ccc2n1	9%[59 µM]	5%	-15%	31%	11%
Oc1ccc(-c2[nH]ncc2-c2ccc(Cl)cc2)c(O)c1	-6%	u	u	7%	0%
